Data on 40 compounds can be found in PubChem BioAssay (Tox21).

Results filed as inconclusive are left out. Activity calls are given as the source filed them. Calls follow the shape of the dose curve; as a rule, active = well fitted cell-killing curve with a large enough effect in the repeat runs; inconclusive = weak or mixed curves, or effect the other way; inactive = flat fitted curve, though single readings scatter.
% is scaled to controls: 0 for no effect and ±100 for the full control effect; potency is read from the fitted curve at half-maximal effect.

This experiment in a line: qHTS RealTime-Glo MT Cell Viability Assay in HEK293 cells - 40 hour (AID 1224874). Also: nearly all actives have a fitted effect of over 50% in size. The conditions noted are these: RealTime-Glo luminescence; max response: stronger effect = lower value. From the text: U.S. Tox21 Program National Center for Advancing Translational Sciences [NCATS] NIH Chemical Genomics Center [NCGC] U.S. Environmental Protection Agency [EPA] National Institutes of Environmental Health Sciences [NIEHS] National Toxicology Program [NTP] U.S. Food and Drug Administration [FDA] Tox21 Assay Overview: Measure of cell viability is critical in the cell-base assay. Analysis of cell viability is necessary for the characterization of cell responses to cytotoxic drugs and environmental stress. A RealTime-Glo MT Cell Viability Assay to monitor cell viability in real time of continues cell culture during 40 hours of compound treatment was used to screen Tox21 10K library compounds in Hek293 cells. The RealTime-Glo MT Cell Viability Assay is a nonlytic, homogeneous, bioluminescent method to measure cell viability in real time using a simple, plate-based method. The assay involves adding NanoLuc luciferase and a cell-permeant prosubstrate to cells in culture. Viable cells reduce the proprietary prosubstrate to generate a substrate for NanoLuc luciferase. This substrate diffuses from cells into the surrounding culture medium, where it is rapidly used by the NanoLuc Enzyme to produce a luminescent signal. The signal correlates with the number of viable cells, making the assay well suited for cytotoxicity studies.
Tox21 Assay Protocol Summary: The mixture of Hek293 cell suspension and reagents were dispensed at 600cells/6 ul/well in 1536-well tissue culture treated black solid bottom plates using a Multidrop dispenser. After the assay plates were incubated at a 37 C/5% CO2 incubator for 5 hours, 23 nL of compounds dissolved in DMSO, positive and negative controls was transferred to the assay plate by a pintool work station. The plates were incubated at 37 C for 40 hours. The luminescence intensity were measured at 0h, 8h, 16h, 24h, 32h and 40h time points using ViewLux plate reader during compound treatment.
(qHTS replaces the single test concentration by a dilution series.)
As for `COc1ccc(CN(CCN(C)C)c2ncccn2)cc1`, the max response was 4.01% (inactive).

In the case of `C/C(=C(\CCO)SS/C(CCO)=C(\C)N(C=O)Cc1cnc(C)nc1N)N(C=O)Cc1cnc(C)nc1N`, the max response is 7.21% (inactive). Turning to `CC(=O)Nc1ccccc1O`, the max response was 2.65% (inactive).

Regarding `CCCCCC1CCC(=O)O1` (stereo not given), the max response was 24.1% (inactive).

For the compound `C1CCN(CN2CCCCC2)CC1`, the max response is 7.66% (inactive). Same read-out and setting: then `CC(=O)c1ccc(Cl)c(Cl)c1Cl`, with -19.2% (inactive). On the same count and under the same terms, as for `CCCCCCCCCCCCCCCCC(=O)O`, the figure is 3.49% (inactive). Turning to `Cc1ccc(NC=O)c(C)c1`, the max response is 4.39% (inactive). Same read-out and setting: as for `O=P(c1ccccc1)(c1ccccc1)c1ccccc1`, the figure is -19% (inactive); as for `Nc1ccc(F)cc1F`, -13.8% (inactive); as for `CC(CCl)OC(C)CCl` (stereo not given), -1.61% (inactive). Turning to `CC(C)C[C@H](NC(=O)[C@H](Cc1ccccc1)NC(=O)c1cnccn1)B(O)O`, the Potency is 0.0239 µM (active). Same read-out and setting: as for `COc1cc(CNC(=O)CCCC/C=C/C(C)C)ccc1O`, the figure is 8.48 µM (active). Consider `C=C[Si](OCC)(OCC)OCC`, for which the max response is 11.4% (inactive). For `COc1ccc(/C=C/c2cc(OC)cc(=O)o2)cc1`, the Potency was 8.92 µM (active). Take `COc1cc(C)c(Cc2cnc(N)nc2N)cc1OC`: the max response is 5.82% (inactive). Still for that read-out and setting: as for `O=C(c1ccc(Cl)cc1)c1ccc(Cl)cc1`, the figure is -15% (inactive). On the same count and under the same terms, as for `C=Cc1ccc(C=C)cc1`, the figure is 11.4% (inactive); as for `O=C(O)CNc1ccccc1`, 5.54% (inactive); as for `CCOC(C)OCC`, -0.223% (inactive). Same read-out and setting: then `CCCCCCCCNC`, with 3.01% (inactive). Take `C[Si](C)(C)O[Si](C)(C)O[Si](C)(C)C`: the max response was 7.13% (inactive). The same measure, in the same setting: as for `O=C(O)c1ccc2c(c1)nc(C(=O)NC1CCN(C3CC3)CC1)n2Cc1cc(-c2ccc(Cl)s2)on1`, the figure is -1.71% (inactive). Take `CCC(CC)C(=O)O`: the max response was 15% (inactive).

Regarding `C[C@H](N)C(=O)N[C@@H](C)C(=O)NC1[C@H]2CN(c3nc4c(cc3F)c(=O)c(C(=O)O)cn4-c3ccc(F)cc3F)C[C@@H]12` (stereo not given in full), the max response was 0.749% (inactive).

On to `C=CC(=O)OCCCCCCCCCC`, for which the max response was 12.1% (inactive).

Consider `Cc1c(-c2cccnc2)c2ccccc2n1CCCCC(=O)O`, for which the max response is 2.18% (inactive). Same read-out and setting: then `Cc1cc(C)n(CO)n1`, with 1.2% (inactive); and `CC(=O)OCC(=O)[C@@]1(O)CC[C@H]2[C@@H]3CCC4=CC(=O)C=C[C@]4(C)[C@@]3(F)[C@@H](O)C[C@@]21C`, with -21.2% (inactive). On the same count and under the same terms, then `Cc1ccc(Cl)c(OCC(O)CNC(C)(C)C)c1` (stereo not given), with 1.75% (inactive); and `C[C@@H](O)[C@H]1C(=O)N2C(C(=O)O)=C(S[C@@H]3CN[C@H](CNS(N)(=O)=O)C3)[C@H](C)[C@H]12`, with 2.56% (inactive). Still for that read-out and setting: then `O=[N+]([O-])c1ccc(Cl)cc1Cl`, with 2.44% (inactive). Turning to `O=C(O)CCc1nc2ccccc2[nH]1`, the max response is 11% (inactive). Same read-out and setting: then `C/C(=C\C(C)CC(C)CC(C)C)C1CC(=O)OC1=O` (stereo not given), with -12% (inactive); and `CCCOC(C)=O`, with -1.95% (inactive); and `O=C1c2ccccc2C(=O)C1c1ccc2cc(S(=O)(=O)O)cc(S(=O)(=O)O)c2n1`, with -25.3% (inactive). Same read-out and setting: as for `Cc1c(Cl)cccc1Nc1ccccc1C(=O)O`, the figure is -5.01% (inactive). Take `Oc1ccc(CCNCCCCCCNCCc2ccccc2)cc1O`: the Potency is 23.9 µM (active). Consider `O=c1c2ccccc2oc2ccccc12`, for which the max response is -17.5% (inactive). Regarding `NC(=O)c1cc[n+](CC2=C(C(=O)[O-])N3C(=O)[C@@H](NC(=O)Cc4cccs4)[C@H]3SC2)cc1`, the max response is 4.75% (inactive).
